# The list is not random: actives were taken first. Their share in the collection is about 2.1%.
# PAX8 reporter: lowers PAX8-driven luciferase in RMG-I cells; inhibition, % at 12.6 µM; RMG-I TPO-luciferase reporter, SteadyGlo, 24 h; 1.2% of 360,000 active;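 active = mean replicate inhibition at least 60% with every replicate also reaching 60%; inconclusive = only one of the two criteria is met; inactive = mean below 60% and not all replicates reaching 60%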;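 note: luciferase light reporting Pax8 driven TPO promoter activity; plate controls were median of neutral control wells for no effect and mitoxantrone controls for full effect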
# EWS-Fli block: blocks EWS/Fli oncoprotein-driven transcription | A673 NR0B1-luciferase reporter, viability-normalised | inhibition, % at 12.6 µM | 0.67% of 350,000 active;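 active = mean inhibition of at least 50% after viability correction, with every replicate also passing that limit; inconclusive = mean reaches 50% but only one of two replicates passes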;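 note: firefly luciferase signal divided by Alamar Blue viability fluorescence both relative to DMSO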
# KKLEB cytotox: CF airway cell cytotoxicity counter-screen; KKLEB CF airway cells viability, ATPlite luminescence, overnight; hits give low values; cells stimulated with P. aeruginosa culture filtrate; activity change (cytotoxicity), % at 5 µM; 0.36% of 360,000 active; AID 602141;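 active = corrected activity change at or below -50% at 5 µM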
# CF NFkB block: inhibitors of cystic fibrosis induced NF-kB; KKLEB NF-kB-GFP reporter, PAF-induced, GFP fluorescence overnight; inhibition, % at 5 µM; 0.86% of 360,000 active;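 active = at least 50% inhibition at 5 µM, scaled per plate between neutral and stimulator controls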;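 note: PAF is a Pseudomonas aeruginosa culture filtrate used as stimulus; plate controls were PAF-stimulated DMSO wells for no effect and unstimulated DMSO wells for full effect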
# HIF-2a block: inhibitors of HIF-2a. 786-0 RCC cells HIF-2a reporter, luciferase luminescence, overnight. inhibition, % at 18.8 µM. 0.72% of 360,000 active. AID 624352;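 active = inhibition of the luminescence signal of 40% or more relative to plate controls, in a single-dose primary screen at 18.75 µM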
# An asterisk follows results filed as active; ? = inconclusive; nt = no result shown.
SMILES,PAX8 reporter,EWS-Fli block,KKLEB cytotox,CF NFkB block,HIF-2a block
COc1cccc(C(=O)Nc2cccc(-c3nc4ncccc4o3)c2C)c1,nt,nt,0,-17,-53
C[C@H]1CCCCO[C@H](CN(C)Cc2ccc(C(F)(F)F)cc2)[C@@H](C)CN([C@@H](C)CO)C(=O)c2cc(NC(=O)c3ccccc3)ccc2O1,85*,21,nt,nt,nt
C[C@@H]1CCCCO[C@@H](CN(C)C(=O)Nc2ccc(C(F)(F)F)cc2)[C@H](C)CN([C@H](C)CO)C(=O)c2cc(NS(=O)(=O)c3ccc(Cl)cc3)ccc2O1,88*,18,nt,nt,nt
COc1ccc(NC(=O)Nc2nnc(-c3ccco3)s2)cc1,-145,-102,10,-12,-278
O=C1C=CCCN1S(=O)(=O)/C=C/c1ccccc1,89*,62*,nt,nt,nt
C=CCC[C@@H](Cc1ccc(F)cc1)C(=O)OC[C@@H](Cc1c[nH]c2ccccc12)NC(=O)[C@@H](CC=C)CC(=O)N(CCO)Cc1ccccc1,67*,5,8,16,-1
CCOC(=O)CSc1nc2sc(C)c(C)c2c(=O)[nH]1,nt,nt,-15,11,9
O=C(OCn1ncc(Br)c(Br)c1=O)c1ccccc1Cl,nt,nt,-96*,91*,92*
C[C@H](CO)N1C[C@H](C)[C@H](CN(C)C(=O)Nc2ccccc2)Oc2c(NC(=O)C3CC3)cccc2C1=O,0,-4,nt,nt,nt
CC(C)N(CCCNC(=O)c1ccc(CS(=O)(=O)c2c(Cl)cccc2Cl)o1)Cc1ccccc1,62*,3,-15,36,11
Cc1onc(-c2ccccc2)c1C(=O)NC(=S)NNC(=O)c1ccc(O)cc1O,86*,nt,-30,39,3
N#Cc1nccnc1S(=O)(=O)c1cccs1,102*,16,nt,nt,nt
C[C@@H]1CCCCO[C@@H](CN(C)C)[C@H](C)CN([C@H](C)CO)C(=O)c2cc(NS(=O)(=O)c3ccc(F)cc3)ccc2O1,-10,2,nt,nt,nt
C[C@@H]1CN([C@@H](C)CO)C(=O)c2cc(NS(=O)(=O)c3ccc(F)cc3)ccc2O[C@@H](C)CCCCO[C@H]1CN(C)Cc1ccncc1,11,-9,nt,nt,nt
C[C@H]1CN([C@@H](C)CO)C(=O)c2cc(NS(=O)(=O)c3ccccc3)ccc2O[C@H]1CN(C)Cc1ccccc1,-6,-14,nt,nt,nt
C[C@H](CO)N1C[C@H](C)[C@H](CN(C)Cc2ccc(Cl)c(Cl)c2)OCCCC[C@H](C)Oc2ccc(NC(=O)Nc3ccc(F)cc3)cc2C1=O,64*,1,nt,nt,nt
Cc1nn2cc(-c3ccccc3)nc2s1,nt,-8,-8,7,-64
CC(C)(C)c1ccc(S(=O)(=O)/N=C2\C=C(NS(=O)(=O)c3ccccc3)C(=O)c3ccccc32)cc1,0,nt,-16,82*,-10
COc1ccccc1NC(=O)C(=O)Nc1ccc2c(c1)N(C(=O)C1CC1)CCC2,79*,-26,-25,7,-45
C[C@@H]1CCCCO[C@H](CN(C)S(=O)(=O)c2ccc(Cl)cc2)[C@@H](C)CN([C@@H](C)CO)C(=O)c2cc(NS(=O)(=O)c3ccc(F)cc3)ccc2O1,75*,23,nt,nt,nt
COCCCN=C1NN=C(c2cc(C)n(-c3ccccc3F)c2C)CS1,-36,58*,-24,2,21
CCc1nc(N)nc(N)c1-c1ccc(Cl)c([N+](=O)[O-])c1,39,22,15,-11,31
CCCNC(=O)N1[C@H](CO)[C@H](c2ccccc2)[C@H]1CNC(=O)c1cccc(F)c1,24,-1,nt,nt,nt
COc1ccccc1-c1ccc2c(c1)O[C@H](CN(C)Cc1ccc3c(c1)OCO3)[C@@H](C)CN([C@H](C)CO)S2(=O)=O,46,12,nt,nt,nt
Cc1ccccc1-c1ccc([C@@H]2[C@H](CO)N3C(=O)CN(C(=O)c4ccncc4)C[C@@H]23)cc1,0,-2,nt,nt,nt
SMILES,PAX8 reporter,EWS-Fli block,KKLEB cytotox,CF NFkB block,HIF-2a block
C[C@@H]1CCCCO[C@@H](CN(C)CC2CCCCC2)[C@@H](C)CN([C@H](C)CO)C(=O)c2cc(NS(=O)(=O)c3ccc(Cl)cc3)ccc2O1,23,6,16,-24,-43
COc1ccc2c3c([nH]c2c1)[C@H](CO)N(C(=O)C1CCC1)CC31CCN(C(=O)NC(C)C)CC1,3,-2,nt,nt,nt
CCOc1cc(/C=C/C(=O)c2ccc(C)cc2)ccc1OCC(=O)N(C)C,0,13,-54*,24,23
CC(C)NC(=O)Nc1cccc2c1O[C@H](CN(C)S(=O)(=O)c1ccc(F)cc1)[C@H](C)CN([C@@H](C)CO)C2=O,7,2,nt,nt,nt
CCC(C)(C)c1ccc(OCCCC[n+]2cccc(C)c2)c(C(C)(C)CC)c1,71*,0,-48,60*,32
Nc1c(Cl)ncnc1N/N=C/c1ccccn1,67*,nt,nt,nt,nt
Cc1cc(N/N=C/c2ccc(O)cc2)nc(NS(=O)(=O)c2ccccc2)n1,-3,nt,20,-34,54*
C[C@@H](O)C#Cc1ccc([C@H]2[C@H](CO)N3CCCCN(CC4CCOCC4)C[C@@H]23)cc1,-20,-6,nt,nt,nt
CCNC(=O)[C@H]1[C@H](CO)[C@H]2Cn3c(ccc(-c4ccc(F)cc4)c3=O)[C@@H]1N2C(=O)c1ccccn1,-9,3,nt,nt,nt
CC(C)CC#Cc1ccc2c(c1)O[C@@H](CN(C)Cc1ccncc1)[C@H](C)CN([C@@H](C)CO)S2(=O)=O,87*,34,nt,nt,nt
CCC/C=C/c1ccc(CN2C(CC(C)C)C(=O)N(Cc3cn(CCC4OCCCO4)nn3)CCS2(=O)=O)cc1 (stereo unspecified),30,11,-11,17,-10
CCC(=O)Nc1ccc2c(c1)C(=O)N(C)C[C@@H](OC)[C@@H](C)CN(C(=O)CC1CC1)[C@H](C)CO2,nt,-6,nt,nt,nt
CCc1ccc(NC(=O)c2sc3nc4n(c(=O)c3c2C)CCC4)cc1,-18,nt,3,-8,-218
C[C@@H]1CCCCO[C@@H](CN(C)Cc2ccc(C(F)(F)F)cc2)[C@@H](C)CN([C@@H](C)CO)C(=O)c2cc(NS(=O)(=O)c3ccc(Cl)cc3)ccc2O1,91*,-9,nt,nt,nt
C[C@H]1CCCCO[C@H](CN(C)Cc2ccc(C(F)(F)F)cc2)[C@@H](C)CN([C@@H](C)CO)C(=O)c2cc(NS(=O)(=O)c3cccs3)ccc2O1,81*,3,nt,nt,nt
O=c1cc2oc3cc(O)c(O)cc3c(-c3ccccc3[N+](=O)[O-])c-2cc1O,102*,-55,-20,12,17
N#C/C(=C\C=C\c1ccccc1[N+](=O)[O-])c1nc(-c2ccc3c(c2)OCO3)cs1,nt,nt,-54*,-7,-7
COc1cccc(N2CCN(C(=O)c3cn(Cc4ccccc4)nc3-c3cccnc3)CC2)c1,52,57*,-16,1,11
